Results reported in PubChem BioAssay AID1851 (National Center for Advancing Translational Sciences (NCATS), 2009).
The whole screen tested about 16,000 compounds, of which about 5,700 (36%) were called active. Another 24% or so got no clear call; they are omitted. Calls follow the shape of the dose curve; as a rule, active = well fitted curve in the direction sought with a large enough effect; inconclusive = small, poorly fitted or top-dose-only effect, or effect the other way; inactive = no such curve, though single readings can be large or run the other way. The list shows a part of the results.

biological target: Cytochrome P450 1A2 (Homo sapiens) (UniProt P05177); experiment: Cytochrome panel assay with activity outcomes; settings: recombinant CYP, pro-luciferin dealkylation, luminescence, p450-cyp1a2; series mostly up to 57.1 µM
% is scaled to controls: 0 for no effect and ±100 for the full control effect.

Chain of Cytochrome P450 1A2 (Homo sapiens) (P05177 whole entry, looked up): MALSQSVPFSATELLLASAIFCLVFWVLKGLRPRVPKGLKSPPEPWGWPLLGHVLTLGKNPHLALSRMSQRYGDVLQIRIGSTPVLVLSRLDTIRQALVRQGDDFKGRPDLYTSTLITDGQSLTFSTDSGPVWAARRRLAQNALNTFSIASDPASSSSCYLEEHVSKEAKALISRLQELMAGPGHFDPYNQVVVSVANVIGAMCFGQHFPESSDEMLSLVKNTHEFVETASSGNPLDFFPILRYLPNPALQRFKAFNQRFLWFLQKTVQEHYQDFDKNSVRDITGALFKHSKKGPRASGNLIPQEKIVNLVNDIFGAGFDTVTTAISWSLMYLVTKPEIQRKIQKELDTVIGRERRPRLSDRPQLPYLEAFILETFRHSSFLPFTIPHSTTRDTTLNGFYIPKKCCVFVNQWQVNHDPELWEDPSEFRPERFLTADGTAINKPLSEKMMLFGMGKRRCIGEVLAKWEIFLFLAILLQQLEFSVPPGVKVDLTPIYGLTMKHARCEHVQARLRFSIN

Structure (SMILES) | AC50 | activity, negative = inhibition
Fc1ccc(-c2cn3cc(C(F)(F)F)cc(Cl)c3n2)cc1 | 891 nM (active) | –
OCc1ccc(-c2nn(Cc3ccccc3)c3ccccc23)o1 | 1580 nM (active) | –
COc1ccc2[nH]cc(CCNc3ncnc4ccc(-c5cccc(C#N)c5)cc34)c2c1 | 2510 nM (active) | –
Cc1ccccc1-c1ccc2ncnc(NC3CC3)c2c1 | 126 nM (active) | –
Nc1nc2c(c(=O)[nH]1)N(C=O)[C@H](CNc1ccc(C(=O)N[C@@H](CCC(=O)O)C(=O)O)cc1)CN2 | inactive | –
Clc1ccc(-c2csc(N3CCC(c4ccccc4)C3)n2)cc1 (stereo not drawn) | 3550 nM (active) | –
CN(C)c1nc(-c2cccc(NS(C)(=O)=O)c2)nc2ccccc12 | 501 nM (active) | –
COc1ccccc1N1CCN(CCCCN2C(=O)c3ccccc3C2=O)CC1 | inactive | –
CN(CCc1ccccn1)Cc1ccc(Cl)cc1Cl | 7080 nM (active) | –
NS(=O)(=O)c1ccc(N=Nc2cc3ccccc3c(C(=O)O)c2O)cc1 | 1000 nM (active) | –
C#CCCCO/N=C1/C[C@@H](O)[C@@H](O)[C@@H]2[C@@H]3C(=O)N(Cc4ccccc4)C(=O)[C@H]3CC[C@@H]12 | – | 6.78% [at 11.4 µM] (inactive)
COc1ccc(C(C(=O)NC2CCCCC2)N(C(=O)c2sc(C)nc2C)c2ccc(C(C)=O)cc2)cc1 (stereo not drawn) | inactive | –
CC(C)(Oc1ccc(CCNC(=O)c2ccc(Cl)cc2)cc1)C(=O)O | inactive | –
FC(F)(F)c1ccc(N2CCOCC2)c(Nc2nc3ccccc3n3cnnc23)c1 | 6310 nM (active) | –
O=C(COc1ccccc1Cl)Nc1cc(Cl)ccc1Oc1ccccc1 | 2510 nM (active) | –
O=C(O)[C@H](CCc1ccccn1)c1ccccc1 | – | -12.5% [at 11.4 µM] (inactive)
CCCc1cc2c(n1Cc1cc(F)cc(F)c1)C(C)C1CN(C(=O)c3ccccc3)C(C)(C(=O)OC)C21 (stereo not drawn) | inactive | –
CCCCN(C)S(=O)(=O)c1ccc(C(=O)Nc2nnc(CSC)o2)cc1 | inactive | –
Cc1c(Br)c([N+](=O)[O-])nn1CC(=O)NCc1ccccn1 | inactive | –
CC1(C)CC2(CC(c3cccs3)c3cc(Cl)c(O)cc3O2)NC(=S)N1 (stereo not drawn) | inactive | –
N#Cc1ccccc1NC(=O)Nc1cccs1 | 7080 nM (active) | –
CC[N+](CC)(CC)CC[C@](O)(c1ccccc1)C1CCCCC1 | inactive | –

Structure (SMILES) | AC50 | activity, negative = inhibition
O=c1cc(CO)oc(CN2CCCC2)c1O | inactive | –
O=C(CSc1nnc(-c2ccco2)n1-c1ccccc1)NCc1ccco1 | inactive | –
CN(C)Cc1ccccc1-c1nc(NC2CC2)c2ccccc2n1 | 5010 nM (active) | –
CO[C@@H]1COC(=O)[C@H]2CCCN2C(=O)[C@@H](C)COC(=O)[C@H](COCc2ccccc2)NC(=O)C/C=C\[C@H]1C | – | -3.84% [at 11.4 µM] (inactive)
CO[C@H]1C[C@@H](O[C@@H]2[C@H](C)[C@H](O[C@@H]3O[C@@H](C)C[C@@H](N(C)C)[C@@H]3O)[C@H](C)C[C@]3(CO3)C(=O)[C@H](C)[C@H](O)[C@H](C)[C@H](C)OC(=O)[C@@H]2C)O[C@@H](C)[C@H]1O | – | 1.17% [at 25.6 µM] (inactive)
COc1ccc(CNC(C)(C)C)cc1Cl | inactive | –
Nc1ccccc1C(=O)/C=C\c1ccc2c(c1)OCO2 | – | -4.77% [at 11.4 µM] (inactive)
CCCCNC(=O)CSc1nc2cc(OC)c(OC)cc2c(=O)n1Cc1ccc(OC)cc1 | inactive | –
CS(=O)(=O)Nc1cccc(-c2nc(Nc3ccncc3)c3ccccc3n2)c1 | 631 nM (active) | –
C[C@@H]1C[C@H](OC(=O)[C@@H](O)c2ccccc2)CC(C)(C)N1C | inactive | –
C[C@@H]1[C@H]2CC[C@@H]3[C@@H]4CC=C5C[C@@H](N(C)C)CC[C@]5(C)[C@@H]4CC[C@@]32CN1C | – | 6.72% [at 25.6 µM] (inactive)
Nc1ncnc2c1ncn2C[C@@H](O)C(=O)O | – | -12.5% [at 11.4 µM] (inactive)
COc1ccc(S(=O)(=O)N2CCN(CC(=O)Nc3cc(OC)cc(OC)c3)CC2)cc1 | 22400 nM (active) | –
CCC[C@H]1C[C@H](C(=O)N[C@H]([C@@H]2O[C@H](SC)[C@@H](O)[C@H](O)[C@@H]2O)[C@H](C)O)N(C)C1 | – | -2.92% [at 25.6 µM] (inactive)
Cc1cc(-c2cc(C)c(O)c(C(C)(C)C)c2)cc(C(C)(C)C)c1O | 631 nM (active) | –
O=[N+]([O-])c1ccc(/C=N/n2c(COc3ccccc3)n[nH]c2=S)cc1 | 2820 nM (active) | –
COC(=O)C(NNc1ccccc1)(NC(=O)c1ccccc1F)C(F)(F)F (stereo not drawn) | inactive | –
COc1ccc(O[C@H]2C=C[C@@H](c3ccccc3)O[C@H]2COC(=O)CC/C(C)=N\O[C@@H](C)CN2CCCc3nc(C)c(C)cc32)cc1 | – | 2.58% [at 11.4 µM] (inactive)
Cn1c(N/N=C/c2c[nH]c3ccccc23)nc2ccccc21 | 1000 nM (active) | –
CCOc1nc(N=C(N)N)nc2c(C)cccc12 | 178 nM (active) | –
CC(=O)OCC(=O)[C@@]1(O)[C@H](C)C[C@@H]2[C@H]3CCC4=CC(=O)C=C[C@]4(C)[C@]3(F)[C@@H](O)C[C@@]21C | inactive | –
